According to PubChem BioAssay AID540321 (Johns Hopkins Ion Channel Center, 2011):
The source made the active and inactive calls.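 How the source made its calls: active means Inhibition of the Kir2.1 potassium channel over 30% at some tested dose, plus a fitted dose response curve; inactive means no Kir2.1 inhibition at any dose, or no curve fitted.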

Molecular target: Inward rectifier potassium channel 2 (Mus musculus) (UniProt P35561)
Test: off-target blockade of inward rectifier Kir2.1 – cell-based, FluxOR thallium flux, CRC round 2, selectivity assay for KCNK9 inhibitor project, SAR follow-up (AID 540321)
Conditions: Kir2.1-expressing cells; series mostly up to 30 µM

Inward rectifier potassium channel 2 (Mus musculus), sequence (P35561 whole entry, looked up): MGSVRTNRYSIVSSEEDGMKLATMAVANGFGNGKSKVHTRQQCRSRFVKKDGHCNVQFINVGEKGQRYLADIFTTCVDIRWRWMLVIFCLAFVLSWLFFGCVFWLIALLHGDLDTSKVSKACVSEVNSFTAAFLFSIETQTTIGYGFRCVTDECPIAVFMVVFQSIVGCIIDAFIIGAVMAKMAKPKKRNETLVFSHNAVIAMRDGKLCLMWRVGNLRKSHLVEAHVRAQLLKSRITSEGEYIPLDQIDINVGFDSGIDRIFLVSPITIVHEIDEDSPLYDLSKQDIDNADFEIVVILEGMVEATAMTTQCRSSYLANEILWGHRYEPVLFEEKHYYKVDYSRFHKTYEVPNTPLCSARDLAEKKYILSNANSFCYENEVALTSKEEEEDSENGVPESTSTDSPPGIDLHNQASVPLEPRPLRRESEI

outcome, inactive:
O=C(Nc1cccc(NC(=O)c2ccncc2)c1)c1ccccc1
CCOc1ccc(NC(=O)c2cccc(NC(=O)C3CCCC3)c2)cc1
CCOc1ccccc1NC(=O)c1cccc(NC(=O)c2ccccc2)c1
Cc1ccc(C(=O)Nc2cccc(NC(=O)c3ccccc3)c2)cc1
CCOc1ccccc1NC(=O)c1cccc(NC(=O)C2CC2)c1
Cc1cccc(C(=O)Nc2cccc(NC(=O)c3ccccc3C(F)(F)F)c2)c1
CCOc1ccccc1C(=O)Nc1cccc(NC(=O)c2ccccc2OC)c1
COc1ccccc1NC(=O)c1cccc(NC(=O)C2CCCC2)c1
CC(C)(C)c1ccc(C(=O)Nc2cccc(NC(=O)c3ccccc3)c2)cc1
Cc1ccc(-c2n[nH]c(=S)n2C(C)C2CC3CCC2C3)cc1 (stereo not given)
CCOc1ccccc1NC(=O)c1cccc(NC(=O)C2CCCC2)c1
Cc1cccc(C(=O)Nc2cccc(NC(=O)c3ccccc3Cl)c2)c1
COc1cccc(C(=O)Nc2cccc(NC(=O)c3cccc(C)c3)c2)c1
COc1ccc(C(=O)Nc2cccc(NC(=O)c3ccccc3)c2)cc1
CCOc1ccccc1C(=O)Nc1cccc(NC(=O)c2ccccc2C(F)(F)F)c1
O=C(Nc1cccc(NC(=O)c2ccsc2)c1)c1ccccc1
CCOc1ccccc1NC(=O)c1cccc(NC(=O)c2ccc(C(F)(F)F)cc2)c1
CC(C1CC2CCC1C2)n1c(-c2ccoc2)n[nH]c1=S (stereo not given)
COc1ccccc1NC(=O)c1cccc(NC(=O)c2ccccc2)c1
CCOc1ccccc1NC(=O)c1cccc(C(=O)NC2CCCC2)c1
COc1ccccc1-c1n[nH]c(=S)n1C(C)C1CC2CCC1C2 (stereo not given)
O=C(Nc1cccc(NC(=O)C2CCCCC2)c1)c1ccccc1
COc1ccccc1C(=O)Nc1cccc(NC(=O)c2ccccc2C(C)C)c1
Cc1ccccc1C(=O)Nc1cccc(NC(=O)c2ccccc2)c1
Cc1cccc(C(=O)Nc2cccc(NC(=O)c3cccc(Cl)c3)c2)c1
CC(C)n1c(-c2ccco2)n[nH]c1=S
Cc1cccc(C(=O)Nc2cccc(NC(=O)C3CCCCC3)c2)c1
Cc1cccc(C(=O)Nc2cccc(NC(=O)c3ccncc3)c2)c1
CCOc1ccccc1NC(=O)c1cccc(NC(=O)C2CCCO2)c1 (stereo not given)
CCOc1ccccc1NC(=O)c1cccc(NC(=O)c2ccc(Cl)cc2)c1
COc1ccccc1NC(=O)c1cccc(NC(=O)C2CCCCC2)c1
COc1ccccc1C(=O)Nc1cccc(NC(=O)c2ccccc2)c1
Cc1cccc(-c2n[nH]c(=S)n2C(C)C2CC3CCC2C3)c1 (stereo not given)
Cc1cccc(S(=O)(=O)Nc2cccc(NC(=O)c3ccccc3)c2)c1
O=C(Nc1cccc(NC(=O)c2ccc(C(F)(F)F)cc2)c1)c1ccccc1
